Source: PubChem (National Center for Advancing Translational Sciences (NCATS))
HP1b chromo inh: HP1-beta chromodomain-methylated histone interaction inhibition; Potency, µM (titrated, usually from 114 µM), actives largely listed as inhibitors; AlphaScreen HP1-beta / biotin-H3K9me3 peptide binding; 390,000 tested, 0.56% active; P83916; also: nearly all actives have a fitted effect of over 70% in size
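Compound inhibition of the preformed complex between 50 nM HP1-beta and 50 nM biotinylated H3K9me3 peptide was read by AlphaScreen. Buffer was PBS pH 7.4 with 0.01% Tween-20. Incubations ran 30 min at room temperature, with 10 ug/mL donor/acceptor beads.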
JMJD2A Tudor inh: inhibitors of human JMJD2A Tudor domain | AlphaScreen JMJD2A-Tudor / H3K4me3 peptide binding | 390,000 tested, 4.4% active | AID 504339 | Potency, µM (doses to about 114 µM), hits mostly inhibitors | O75164; also: nearly all actives have a fitted effect of over 50% in size
G9a block: inhibitors of human histone lysine methyltransferase G9a. Q96KQ7. Potency, µM (titrated, usually from 102 µM), usual class: inhibitors. G9a H3K9 monomethylation, AlphaScreen, 2 h. 350,000 tested, 8.8% active; also: nearly all actives have a fitted effect of over 75% in size
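Signal arises when biotinylated H3K9 peptide, once monomethylated, bridges streptavidin donor and antibody-captured acceptor beads. Enzyme at 20 nM was preincubated 15 min with test compounds; peptide 500 nM and SAM 20 uM then reacted for 2 h.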
BAZ2B block: BAZ2B (human) inhibition. Q9UIF8. AlphaScreen BAZ2B-H3K14Ac peptide displacement. Potency, µM (titrated, usually from 114 µM), hits mostly inhibitors. 360,000 tested, 4.4% active. AID 504333; also: nearly all actives have a fitted effect of over 60% in size
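AlphaScreen displacement: compounds (up to 110uM) incubated 30 min at room temperature with a preformed 50 nM BAZ2B/50 nM biotinylated H3K14Ac peptide complex in PBS pH 7.4 with Tween-20. Donor and acceptor beads at 10 ug/mL final added, 20 min light-protected before reading.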
12-LOX inh: blocks human arachidonate 12S-lipoxygenase | P18054 | purified 12hLO, xylenol orange hydroperoxide absorbance | Potency, µM (titrated, usually from 108 µM), usual class: inhibitors | 580,000 tested, 1.1% active
Target sequence (P18054 whole entry, looked up): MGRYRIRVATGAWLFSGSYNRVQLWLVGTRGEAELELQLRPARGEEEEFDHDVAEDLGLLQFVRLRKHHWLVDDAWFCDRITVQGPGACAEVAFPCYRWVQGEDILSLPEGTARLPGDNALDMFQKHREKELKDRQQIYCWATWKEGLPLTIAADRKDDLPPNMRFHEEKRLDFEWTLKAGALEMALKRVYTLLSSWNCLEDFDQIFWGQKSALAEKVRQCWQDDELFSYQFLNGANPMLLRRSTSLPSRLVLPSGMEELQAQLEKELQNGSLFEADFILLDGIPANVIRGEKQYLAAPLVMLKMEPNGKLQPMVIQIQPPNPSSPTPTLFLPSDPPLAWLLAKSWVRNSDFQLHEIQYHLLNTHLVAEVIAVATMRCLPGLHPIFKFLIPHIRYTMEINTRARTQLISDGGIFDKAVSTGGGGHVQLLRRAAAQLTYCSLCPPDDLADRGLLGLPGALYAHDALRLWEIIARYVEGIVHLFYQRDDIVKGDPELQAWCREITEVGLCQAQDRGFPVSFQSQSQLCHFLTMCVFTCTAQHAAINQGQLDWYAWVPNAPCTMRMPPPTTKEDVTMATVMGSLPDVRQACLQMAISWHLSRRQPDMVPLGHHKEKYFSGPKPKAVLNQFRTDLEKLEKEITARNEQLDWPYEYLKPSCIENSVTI
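Hydroperoxide product was detected by ferrous iron/xylenol orange as the 573 to 405 nm absorbance ratio. Arachidonic acid at 40 uM (final) was turned over for 30 min at room temperature by 150 nM human 12hLO, pH 7.0 Hepes buffer, after 15 min compound preincubation.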
Sfp inh: blocks B. subtilis Sfp PPTase activity. Biochemical Sfp PPTase activity, qHTS. Potency, µM, most hits filed as inhibitors. 310,000 tested, 3.5% active. AID 1490;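 also: the enzyme is Sfp with the accession as filed and its product quenches rhodamine fluorescence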
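Compounds were incubated with enzyme (final 15 nM) for 15 min at room temperature before substrate addition started the reaction. Fluorescence at 525 nm excitation, 598 nm emission was recorded immediately and after 30 minutes.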
Hits are given with their value; – = inactive; ? = inconclusive; · = not tested or not shown; [ ] = remark or other dose. An excerpt weighted towards active compounds, which were near 8.7% of everything screened. Calls follow the shape of the dose curve; as a rule, active = well fitted curve in the direction sought with a large enough effect; inconclusive = small, poorly fitted or top-dose-only effect, or another doubt; inactive = no such curve, though single readings can be large; an effect the other way counts as inactive or inconclusive.

SMILES	HP1b chromo inh	JMJD2A Tudor inh	G9a block	BAZ2B block	12-LOX inh	Sfp inh
CSc1ccc(/C=N/Nc2nc(C)cc(=O)[nH]2)cc1	–	?	–	–	–	56µM
COc1ccc(-n2c(Cc3cc(=O)[nH]c(=O)[nH]3)nnc2SCC(=O)NC2CCCC2)cc1	–	–	?	–	?	–
CCOc1ccc(N2Nc3n[nH]c(N)c3N2)cc1	–	?	8.91µM	?	–	–
Cc1ccc2c(c1)OC=CC(C(=O)Nc1ccc(Cl)c(Cl)c1)=C2	·	·	·	·	–	·
CC(CC1C(C#N)=C(N)SC(N)=C1C#N)c1ccccc1 (stereo unspecified)	–	56.2µM	10µM	–	?	7.94µM
CC(C)(C)OC(=O)N1CCN(C(=O)c2[nH]cnc2C(=O)N[C@@H](Cc2ccccc2)C(=O)OCc2ccccc2)CC1	–	–	·	–	–	–
Cc1ccc(S(=O)(=O)Nc2cccc(-c3ccc(N4CCCCCC4)nn3)c2)cc1C	–	–	–	?	–	–
O=C1COc2cc(S(=O)(=O)CCC(=O)N3CCN(Cc4ccccc4)CC3)c(Cl)cc2N1	·	·	·	·	–	·
COc1ccc(N=c2cc(-c3ccc(O)cc3)oc3ccccc23)cc1	?	35.5µM	?	44.7µM	?	–
COC(=O)[C@@]1(Cc2ccc(F)cc2)[C@H]2c3cc(C(=O)N(C)C)n(Cc4ccc(C)o4)c3C[C@H]2CN1C(=O)c1ccccc1	·	·	·	·	?	16µM
Cc1ccc2oc(=O)c(/C=C(\O)c3cccs3)nc2c1	–	–	?	–	–	–
OC(C#CCN1CCCC1)c1ccccc1 (stereo unspecified)	–	–	45µM	–	–	–
Cc1ccc2[nH]c(=O)c(CN(CCCO)S(=O)(=O)c3c(C)ccc4nsnc34)cc2c1	–	–	–[12.7 µM]	–	–	–
O=S(=O)(NCc1ccc(F)cc1)c1ccc2[nH]c3c(c2c1)CCCCC3	?	44.7µM	8.91µM	–	?	·
N#CC1=C(N)Oc2cc(O)ccc2C1c1cccnc1 (stereo unspecified)	–	–	–	–	–	–
O=C1C=C(O)c2cccc(O)c2C1=O	–	?	–	?	35µM	–
CNc1c(NC(=O)NCC2CCCO2)c(=O)oc2ccccc12 (stereo unspecified)	·	·	·	·	–	·
O=S1(=O)CCN(Cc2ccccn2)CC1	–	–	?	–	–	–
O=C(O)CC12CC3CC(C1)CC(n1ncc(NCc4ccccc4Cl)c(Cl)c1=O)(C3)C2	–	–	?	–	–	–
COc1ccc(-c2csc(N3CCN(C(=O)c4ccccc4)CC3)n2)cc1	–	?	28µM	?	–	–
Cc1cc(C(=O)N(C)CC(=O)Nc2ccc(Cl)c(C(F)(F)F)c2)no1	–	–	–[0.501 µM]	–	?	·
Cc1ccc(O)c(NS(=O)(=O)c2cccc3nsnc23)c1	?	?	–[2.33 µM]	45µM	–	–
COc1ccc(-n2nc(C3CCN(C(=O)c4cccc(OC)c4)CC3)[nH]c2=O)cc1	·	·	·	·	–	·
COc1ccc(CCn2nc(C)c([N+](=O)[O-])c2C)cc1	–	–	–	–	–	–
O=C(COC(=O)/C=C/C(=O)N1CCN(c2ccccc2)CC1)NC(c1ccccc1)c1ccccc1	–	–	?	44.7µM	–	–
SMILES	HP1b chromo inh	JMJD2A Tudor inh	G9a block	BAZ2B block	12-LOX inh	Sfp inh
CCCc1cc(=O)[nH]c(SC(C)C(=O)NC2CCCCCC2)n1 (stereo unspecified)	·	·	·	·	–	·
CN(CC(=O)NC1(C)CCS(=O)(=O)C1)Cc1ccc(Cl)c(Cl)c1 (stereo unspecified)	·	·	·	·	–	·
Cc1ccc(C(=O)c2cc(C)sc2NC(=O)CN2CCN(C(=O)c3ccco3)CC2)cc1	?	?	31.6µM	?	?	?
O=C(O)c1c(Cl)c(Cl)c(Cl)c(Cl)c1C(=O)N1CCOCC1	–	–	–	–	11µM	?
CC(=O)Nc1ccc(S(=O)(=O)Nc2nc3ccc([N+](=O)[O-])cc3s2)cc1	–	–[11.4 µM]	44.7µM	–	?	–
O=C(O)c1ccc(N/N=C/c2ccncc2)cc1	–	–	–	–	–	–
CCOc1ccc(NC2=C(OC)C(=O)c3ccccc3C2=O)cc1	25µM	8.9µM	8.9µM	10µM	–	–
CC(=O)c1c(C)nn(CCC(=O)N[C@@H]2CCOC[C@H]2OCCO)c1C	·	·	·	·	–	·
CC(=O)Nc1ccc(NC(=O)C2CC(=O)N(Cc3ccco3)C2)cc1 (stereo unspecified)	–	–	15.8µM	–	?	·
COc1cc(/C=C2\N=C(C)OC2=O)cc(OC)c1OC	–	–	31.6µM	–	?	–
O=C(NC1(C(F)(F)F)Oc2ccccc2O1)N1CCCC1	–	?	6.3µM	–	?	–
O=C(c1ccccn1)c1ccc2ccccc2n1	–	–	?	–	–	–
CN1C(=O)Cc2cc(S(=O)(=O)Nc3cccn4nc(C5CC5)nc34)ccc21	·	·	·	·	–	·
COc1ccc(NS(=O)(=O)c2ccc(OC)c(N(C)S(=O)(=O)c3ccc(Cl)cc3)c2)cc1	–	–	50µM	–	–	–
Cc1sc2nc(CSc3nnc(Cc4cccs4)n3C3CCCCC3)[nH]c(=O)c2c1C	–	–	44.7µM	–	–	–
CC1(C(=O)NCc2ccc(F)cc2)CN(S(C)(=O)=O)CC(=O)N1Cc1ccc2c(c1)OCO2 (stereo unspecified)	·	·	·	·	–	·
Cc1ccc(C(=O)Cn2c(=N)n(CCN3CCOCC3)c3ccccc32)cc1	–	–	–[0.501 µM]	–	–	·
CN1CCN(CC(=O)N2CCn3c4c(c5cc(C6CCCCC6)ccc53)CCCC42)CC1 (stereo unspecified)	?	39.8µM	?	35.5µM	·	?
CCOC(=O)NC(CNC(=O)c1ccccc1)CC(C)C (stereo unspecified)	·	·	·	·	–	·
CCCCCN1C(C(=O)c2ccccc2)=C(OC(=O)CC)c2ccccc2S1(=O)=O	–	?	–	–	–	·
ON=C1c2cc(OCCN3CCCCC3)ccc2-c2ccc(OCCN3CCCCC3)cc21	–	?	·	?	·	–
Cc1cccc(OCCCCNCc2ccccc2)c1	?	–[11.4 µM]	13µM	50µM	–	–
CN(C)CCOC(=O)c1ccc2[nH]c3c(c2c1)CSCC3	?	–	28µM	–	?	–
COc1ccccc1CNc1ccc(CNc2ncn[nH]2)cc1	–	?	–	?	–	–
O=c1cc(CO)oc(C(Nc2ccccn2)c2ccc(C(F)(F)F)cc2)c1O (stereo unspecified)	–	–	1.58µM	–	?	?
SMILES	HP1b chromo inh	JMJD2A Tudor inh	G9a block	BAZ2B block	12-LOX inh	Sfp inh
COc1ccccc1/C=C/C(=O)NC(=S)NC(C)C	–	–	–	–	25µM	?
Cc1c([N+](=O)[O-])c2ccc(O)cc2n1-c1ccccc1	–	–	–	–	–	–
c1ccc(-c2nnc(N3CCN(c4ccccc4)CC3)nc2-c2ccccc2)cc1	–	?	12.6µM	?	–	–
COCc1ccc2c(c1)c(OC(C)(C)C(=O)NCC1CCOCC1)nn2CCC(C)C	·	·	·	·	–	·
Cc1nnc(NC(=O)CSc2ccc3nnc(-c4ccccn4)n3n2)s1	–	79µM	–	·	–	–
CCc1cc(=O)n(CC(=O)Nc2cccc(OC)c2)c(-c2ccccc2)n1	·	·	·	·	–	·
